# Shown are actives, neighbours in structure and some others; about 4.6% of the full set was active somewhere.
# ADAM10 inh = inhibits human ADAM10 | recombinant ADAM10, EDANS/DABCYL FRET peptide cleavage, 3 h | 370,000 tested, 0.62% active | inhibition, % at 7 µM | O14672;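 active = inhibition above a per-campaign cutoff equal to the mean of compounds falling between control-based bounds plus 3 SD, cut at about 20% in these data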;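 note: 0% = DMSO wells while the 100% control is not disclosed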
# Target sequence (O14672 214-748 limits assumed): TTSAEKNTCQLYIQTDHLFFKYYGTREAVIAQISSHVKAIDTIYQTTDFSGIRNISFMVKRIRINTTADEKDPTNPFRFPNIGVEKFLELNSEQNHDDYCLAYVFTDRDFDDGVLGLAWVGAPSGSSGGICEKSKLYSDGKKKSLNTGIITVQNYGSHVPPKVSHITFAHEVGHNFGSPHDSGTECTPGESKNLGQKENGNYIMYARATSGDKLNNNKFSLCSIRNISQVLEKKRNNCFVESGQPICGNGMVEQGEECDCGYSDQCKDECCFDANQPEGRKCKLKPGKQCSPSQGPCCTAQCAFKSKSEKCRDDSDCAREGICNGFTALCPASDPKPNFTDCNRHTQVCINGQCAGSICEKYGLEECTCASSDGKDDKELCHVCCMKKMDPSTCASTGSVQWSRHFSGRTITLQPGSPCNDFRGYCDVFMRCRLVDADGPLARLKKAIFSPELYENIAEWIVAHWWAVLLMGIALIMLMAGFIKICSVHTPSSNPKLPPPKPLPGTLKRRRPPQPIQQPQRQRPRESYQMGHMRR
# ADAM17 inh = ADAM17 inhibition, QFRET primary screen | recombinant ADAM17, EDANS/DABCYL FRET peptide cleavage | inhibition, % at 6.95 µM | 370,000 tested, 0.83% active;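 active = inhibition above the mean of compounds lying between control limits plus 3 SD, set per campaign, cut at about 8.5% in these data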;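 note: 0% = DMSO-only wells as the low control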
# proKLK7 act = activators of human kallikrein-7 zymogen | 370,000 tested, 0.9% active | purified proKLK7, EDANS-DABCYL substrate fluorescence; 100% is mature enzyme control, 0% vehicle | P49862 | activation, % at 7 µM;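 active = activation above the mean of all tested compounds plus 3 SD, computed per campaign excluding outliers beyond control limits, cut at about 13% in these data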
# NR3A LBD binder = NR3A (human) ligand-binding domain modulation; AID 1259313; NR3A LBD differential scanning fluorimetry, Tm shift; 0% = protein alone, 100% = glycine-bound protein; 340,000 tested, 2.5% active; Tm shift relative to glycine control, % at 25 µM;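 active = melting temperature shift of at least 10% of the positive control shift, at one fixed dose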
# FAS TE block = blocks the thioesterase domain of human fatty acid synthase; P49327; recombinant FAS-TE, OMFH fluorogenic substrate, fluorescence endpoint; inhibition, % at 15 µM; 360,000 tested, 0.67% active;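 active = compounds whose normalised, plate-corrected inhibition of enzyme fluorescence in the single-dose primary screen is 50% or more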;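 note: 0% = DMSO with enzyme and 100% = substrate without enzyme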
# The depositor's hits bear a star; i = inactive; . = no result given.
SMILES,ADAM10 inh,ADAM17 inh,proKLK7 act,NR3A LBD binder,FAS TE block
CC(C)N(C(=O)COC(=O)c1cc(Cl)cc(Cl)c1N)C(C)C,-1,-5,0,0,13
O=C(CC1C(=O)NCCN1C(=O)Nc1ccc(C(F)(F)F)cc1)Nc1ccc(F)cc1 (stereo unspecified),9,5,0,14*,18
Cc1ccc(NC(=O)CNC(=O)c2ccc(OC(F)F)cc2)cc1S(=O)(=O)N1CCCCCC1,-1,4,0,12*,16
C/C(=N\N=C(/N)SC1CC(=O)N(c2ccc(Cl)c(Cl)c2)C1=O)c1cccs1 (stereo unspecified),-3,-2,0,34*,44
CCOc1cc(S(=O)(=O)Nc2ccc(Cl)cn2)ccc1F,3,4,0,11*,-1
O=C(N/C(=C\c1cccc([N+](=O)[O-])c1)C(=O)N1CCOCC1)c1ccc([N+](=O)[O-])cc1,1,-3,0,-3,47
Oc1ccc(C2=NN(c3ccccc3)C(c3ccc(F)cc3)C2)cc1 (stereo unspecified),i,i,-74,21*,32
CC(C)C[C@@H](CN1CCCC1CN1C(=S)NC[C@@H]1Cc1ccc(O)cc1)N1C[C@H](Cc2ccc(O)cc2)N(CC2CCCCC2)C1=S (stereo partly specified),4,5,0,33*,-52
Fc1ccc(-c2cc(-c3nnc4sc(-c5ccco5)nn34)[nH]n2)cc1,-2,-4,-1,.,.
O=C(NCCc1ccc(F)cc1)c1ccc2c(c1)ncn2C1CCCCC1,0,2,0,.,.
CCOC(=O)CC[C@H]1CC[C@]2(CCCN(S(C)(=O)=O)C2)O1,3,2,0,.,.
CCCOc1ccc2c(=O)c(N3C(=O)c4ccccc4C3=O)c(C)oc2c1,-48,-15,-1,0,14
COc1cc(NS(=O)(=O)c2c(C)[nH]c(C)c2C(=O)N2CCCC2)cc(OC)c1OC,-3,-4,0,0,-7
CC[C@H](NC(=O)[C@H]1O[C@@H](n2cnc3c(=O)[nH]c(N)nc32)[C@H](O)[C@@H]1O)c1ccccc1,-16,-5,0,.,.
COc1ccc(CNC(=O)O[C@H]2CC[C@@]34CCCN3C(=O)CCC[C@H]4C2)cc1OC,1,0,.,.,.
O=C(Nc1ccc(Cl)c(C(F)(F)F)c1)c1ccncc1,9,0,0,-2,7
CC(C)CNC(=O)c1ccccc1NC(=O)CSCc1ccccc1,2,-1,1,14*,-1
COc1ccc(CC(=O)NNC(=O)COc2ccc(F)cc2)cc1S(=O)(=O)N1CCOCC1,-16,-4,0,-4,-8
Cc1ccc(Nc2nc(N)c3ccccc3n2)cc1Cl,-28,-11,0,39*,22
NC(=O)c1ncn([C@@H]2O[C@H](C(=O)Nc3ccc(C(=O)N4CCCCC4)cc3)[C@@H](O)[C@H]2O)n1,-13,-3,1,.,.
CCOC(=O)c1ccc(Nc2nc(N)c3cc(OC)c(OC)cc3n2)cc1,.,.,.,4,1
CC(C)c1cc(C(=O)NNC(=S)NCc2ccco2)c(O)c(C(C)C)c1,-3,4,-3,19*,13
O=C1N=c2ccccc2=C1c1sc(=S)n(CC2CCCO2)c1O (stereo unspecified),-1,-6,-1,15*,-2
COc1ccc(C(=O)NCc2nnc(SCC(=O)NCc3ccc(F)cc3)o2)cc1,-6,-4,0,11*,-7
COC(=O)[C@]12C[C@H](CC(=O)N3CCN(C(=O)C4CC4)CC3)C(=O)N(Cc3ccco3)C1=C[C@H](C(C)C)O[C@@H]2C1CC1,-8,-3,0,.,.
SMILES,ADAM10 inh,ADAM17 inh,proKLK7 act,NR3A LBD binder,FAS TE block
COc1ccc(Br)cc1C(=O)N/N=C/c1cccnc1,4,-4,0,1,-3
c1cnn2c(-c3ccc4c(c3)CCO4)cnc2c1,-31,-12,4,.,-5
C#CCN1CC(N(C)CCOC(=O)c2cc3ccccc3[nH]2)CS1(=O)=O (stereo unspecified),-6,-4,1,.,.
COc1ccc(C2C(C(=O)Nc3c(C)cccc3C)CCC(=O)N2c2ccc(OC)cc2)cc1 (stereo unspecified),-10,-1,0,.,.
CCOC(=O)c1nn(-c2ccc3c(c2)OCO3)cc1O,-245,-60,32*,-1,-4
CCOC(=O)N1CCN(C(=O)C[C@H]2C[C@@]3(C(=O)OC)C(=C[C@H](C(C)C)O[C@@H]3C3CC3)N(CCc3ccc(OC)c(OC)c3)C2=O)CC1,1,-1,0,.,.
C[C@@H]1/C=C/CC(=O)N[C@H](c2cccc(Br)c2)[C@H](C)/C=C/CC(=O)N[C@@H]1c1cccc(Br)c1,4,3,1,.,.
Cc1sc(NC(=O)c2cc(-c3ccccc3)nc3ccccc23)c(C(N)=O)c1C,-11,-2,0,17*,25
Clc1ccc(Nc2ccc(Cl)nn2)cc1,1,1,0,24*,4
COc1ccc(-n2c(SCC(=O)Nc3ccc(OCc4ccccc4)cc3)nnc2-c2ccc(C)cc2)cc1,-3,0,0,.,.
Cc1onc(-c2ccccc2)c1C(=O)NCc1ccc(F)cc1,5,-1,1,11*,-2
O=C(Nc1ccc(-c2csc(Nc3ccc(Cl)cc3)n2)cc1)c1ccccc1,0,-4,-1,-1,15
O=C(CSc1ccccn1)Nc1ccc2c(c1)OCCO2,0,-8,0,4,-5
OCC1SC(O)C(O)C(O)C1O (stereo unspecified),-11,0,0,.,.
CCCCCc1ccc(-c2cn(CCc3c[nH]c4ccccc34)nn2)cc1,2,-1,0,19*,12
CCOC(=O)[C@@]12CCCC3=C1N(CCC3)C(=O)[C@H]2CC(=O)NCc1ccc(C)o1,-2,-1,0,.,.
COc1ccc(/C=N/NC(=O)c2ccncc2)c(OC)c1,-8,-4,-2,20*,-8
CN(C)c1ccc(/C=N/NC(=O)c2ccc3c(c2)OCCO3)cc1,-6,-1,1,21*,2
O=C(NCC1CCN(C(=O)C(=O)c2cccs2)CC1)c1ccc2ccccc2c1,1,-3,1,.,.
COc1ccc(C(=O)Nc2ccc3ccccc3c2)c(OC)c1,13,3,0,18*,27
O=C(NCc1nc(-c2ccc(C(F)(F)F)cc2)no1)Nc1ccc(OC(F)(F)F)cc1,-2,-1,0,36*,28
COc1cc2nc(Nc3ccc(C)c(C)c3)nc(N)c2cc1OC,-8,-7,0,16*,-4
COc1ccc(NC(=O)c2cc3ccccc3o2)cc1,8,0,-1,2,2
O=C(CCNS(=O)(=O)c1ccc(Cl)cc1)N1CCCCCC1,6,2,0,11*,-3
Cc1ccc(S(=O)(=O)N(C)C)cc1-n1c(SCC(=O)N(C)C)nc2ccccc2c1=O,-4,-2,0,-1,-3
Cc1cccc(C(=O)Nc2cccc(C(=O)N/N=C/c3ccncc3)c2)c1,-2,-2,-1,0,-4
O=C(Nc1ccc(Cl)cc1)O[C@@H]1CC[C@@]23CCCN2C(=O)CCC[C@H]3C1,4,0,.,.,.

# Source: PubChem BioAssay (several laboratories)
